Results published in PubChem BioAssay (NCI).
The panel holds about 83,000 compounds, 20% with a hit somewhere; the sample as a whole holds those more often.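 The test compound was applied at a single concentration to cells in 96-well plates for 48 hours, and percent growth was recorded.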 Values without a mark were called inactive. Active and inactive are the calls of the source. The calls were made as follows: active = growth percent below 10; inactive = the rest.

What was measured:
Test in all cases: NCI-60 one-dose screen, 48 h (100 = growth as untreated, 0 = no growth, -100 = all killed)
Conditions in all cases: 10 µM unless noted
[1] = test system: DU-145 prostate
[2] = test system: K-562 leukemia
[3] = test system: MALME-3M melanoma
[4] = test system: MDA-MB-231 breast
[5] = test system: RXF 393 renal
[6] = test system: SF-268 CNS
[7] = test system: SF-295 CNS
[8] = test system: SF-539 CNS
[9] = test system: M14 melanoma
[10] = test system: HCT-15 colon
[11] = test system: HT29 colon
[12] = test system: SNB-75 CNS
[13] = test system: SNB-19 CNS
[14] = test system: U251 CNS
[15] = test system: PC-3 prostate
[16] = test system: SK-MEL-5 melanoma
[17] = test system: LOX IMVI melanoma
[18] = test system: UACC-257 melanoma
[19] = test system: SK-MEL-28 melanoma
[20] = test system: UACC-62 melanoma

| SMILES | growth [1] | growth [2] | growth [3] | growth [4] | growth [5] | growth [6] | growth [7] | growth [8] | growth [9] | growth [10] | growth [11] | growth [12] | growth [13] | growth [14] | growth [15] | growth [16] | growth [17] | growth [18] | growth [19] | growth [20] |
| --- | --- | --- | --- | --- | --- | --- | --- | --- | --- | --- | --- | --- | --- | --- | --- | --- | --- | --- | --- | --- |
| O=S(=O)(NCCNc1cc(-c2cn(-c3ccccc3)nc2-c2cccc(O)c2)ccn1)c1ccc(Br)cc1 | 52.2% | 3.66% (active) | 43.2% | 4.31% (active) | 40.1% | 36.1% | 7.27% (active) | 46.2% | 20.3% | 5.6% (active) | 4.7% (active) | 43.7% | 41.3% | 22.5% | 15.6% | 11.5% | 20% |  |  |  |
| O=P(O)(c1ccccc1)c1ccccc1I | 109% | 93.8% | 87.5% | 97.1% | 102% | 99.8% | 93.7% | 101% |  | 111% | 80% | 84% | 103% | 89.3% | 82.1% |  | 93.8% | 76.5% | 108% |  |
| COc1cccc(-c2nn(-c3ccccc3)cc2-c2ccnc(NCCCNS(=O)(=O)c3ccc(Br)cc3)c2)c1 | 72.6% | 19.1% | 71.9% | 42.4% | 44.7% | 55.2% | 37.7% | 76.3% | 47.4% | 42.5% | 9.65% (active) | 75.2% | 60.2% | 40.2% | 26.4% | 39.9% | 56.6% |  |  |  |
| COc1cc2c3c(c4c5ccccc5[nH]c4c2c(OC)c1OC)C(=O)N(O)C3=O | 71.7% | 20.8% | 78.5% | 44.2% | 52.2% | 49.3% | 47.8% | 30.9% | 37.5% | 45.8% | 52.1% | 72.6% | 54.5% | 28% | 43.8% | 11.1% | 26.3% |  |  |  |
| COc1ccc(C2=NN(c3nc(-c4ccc(OC)cc4)c(C#N)c(=O)n3C)C(=O)CC2)cc1 | 115% | 101% | 81.6% | 83.5% | 97.5% | 100% | 93.6% | 93.6% | 95.4% | 106% | 109% | 86.5% | 96.7% | 100% | 82.4% | 96.3% | 101% |  |  |  |
| COc1cccc(-c2nn(-c3ccccc3)cc2-c2ccnc(NCCCNS(=O)(=O)c3ccc(Cl)cc3)c2)c1 | 67.1% | 11.6% | 74.6% | 23.5% | 46.4% | 56.1% | 24.2% | 62.3% | 33.4% | 34.4% | 11.3% | 71.2% | 52.1% | 35.5% | 25.1% | 30.8% | 52.3% |  |  |  |
| CCc1ccccc1NC(=O)c1sc2nc3c(cc2c1N)CCCC3 | 51.7% | 12.1% | 55.7% | 51.3% | 49.8% | 49.2% | 29.6% | 13.9% | 24.1% | 28.1% | 13.5% | 12.3% | 37.6% | 27.8% | 52.9% | 34.8% | 36.5% |  |  |  |
| O=S(=O)(NCCNc1cc(-c2cn(-c3ccccc3)nc2-c2cccc(O)c2)ccn1)c1cccc(F)c1 | 63.5% | 7.94% (active) | 64.9% | 11.5% | 62.3% | 54.9% | 22.4% | 51.2% | 31.8% | 5.71% (active) | 7.47% (active) | 48.1% | 51.5% | 32.3% | 25.4% | 26.9% | 36.5% |  |  |  |
| O=C(CCCCCn1c2ccccc2c2c3c(c4c5ccccc5[nH]c4c21)C(=O)N(O)C3=O)N1CCOCC1 | 69.6% | 33.6% | 113% | 48.2% | 56% | 47.4% | 28.5% | 35.6% | 38.6% | 49.2% | 0.235% (active) | 87% | 47.3% | 33.9% | 26.5% | 0.765% (active) | -16.8% (active) |  |  |  |
| O=S(=O)(NCCNc1cc(-c2cn(-c3ccccc3)nc2-c2cccc(O)c2)ccn1)c1ccc(Cl)cc1 | 62.8% | 2.13% (active) | 34.5% | -2.86% (active) | 38% | 40.2% | 13.3% | 61.8% | 23.5% | 7.32% (active) | 0.572% (active) | 53.8% | 47.7% | 22.1% | 14.9% | 15.5% | 30% |  |  |  |
| Nc1c(C(=O)Nc2cccc3ccccc23)sc2nc3c(cc12)CCCC3 | 19.3% | 9.59% (active) | 78% | 33.2% | 27.4% | 50.1% | 14.6% | 8.91% (active) | 7.77% (active) | 26.8% | 2.73% (active) | 37.9% | 39.2% | 25.4% | 39.9% | 28.2% | 38.6% |  |  |  |
| O=C1c2cc3c(cc2-c2c1c1ccc(Cl)cc1c(=O)n2C[C@H](O)[C@@H](O)[C@H](O)CO)OCO3 | 3.84% (active) | 12% | -28.2% (active) | 6.7% (active) | -47% (active) | 7% (active) | -5.74% (active) | -39.8% (active) |  | 0.364% (active) | -14.4% (active) | -1.89% (active) | 7.77% (active) | -26.9% (active) | 12.7% |  | -18.5% (active) | -49.4% (active) | -18.8% (active) | -86.9% (active) |
| O=S(=O)(NCCNc1cc(-c2cn(-c3ccccc3)nc2-c2cccc(O)c2)ccn1)c1ccc(F)cc1 | 55.3% | 1.3% (active) | 14.5% | -9.05% (active) | 35% | 40.4% | 10.4% | 44.4% | 14.2% | 6.55% (active) | 1.75% (active) | 45.6% | 46.5% | 17.4% | 15.1% | -12% (active) | 27.7% |  |  |  |
| COC(=O)[C@]12CC[C@@H](C)[C@H](C)[C@@H]1C1=CC[C@@H]3[C@@]4(C)C(c5ncon5)=C[C@@](C)(CO)C4=CC[C@@]3(C)[C@]1(C)CC2 | -71.5% (active) | -21.2% (active) | -73.6% (active) | -49.3% (active) | -73.2% (active) | -7.68% (active) | -46.8% (active) | -86.2% (active) | -58.5% (active) | -64.9% (active) | -68.2% (active) | 55.5% | 6.01% (active) | -59.5% (active) | -12.7% (active) | -71.6% (active) | -93.7% (active) |  |  |  |
| O=S(=O)(NCCNc1cc(-c2cn(-c3ccccc3)nc2-c2cccc(O)c2)ccn1)c1ccccc1 | 76.2% | 9.58% (active) | 76.4% | 28% | 66.3% | 69.7% | 43.2% | 70% | 53.9% | 17.9% | 24.1% | 78.4% | 72.4% | 43.3% | 30.1% | 34% | 54.7% |  |  |  |
| CC(=O)O[C@@H]1CCN2C(=O)N(C)c3ccccc3[C@@H]2C1 | 121% | 93.5% | 94.7% | 111% | 115% | 113% | 88.9% | 97.7% | 101% | 103% | 104% | 89% | 98.3% | 102% | 89.1% | 104% | 98.6% |  |  |  |
| COc1cccc(-c2nn(-c3ccccc3)cc2-c2ccnc(NCCCNS(=O)(=O)c3ccc(C(F)(F)F)cc3)c2)c1 | 59.6% | 8.17% (active) | 25.8% | 6.9% (active) | -7.54% (active) | 43.9% | 14.5% | 46.4% | 22.1% | 22.3% | -6.28% (active) | 47.4% | 38% | 27.1% | 12.9% | -54.2% (active) | 36% |  |  |  |
